Bioassay records as filed in PubChem.
A selection: hits, their analogues and other compounds. The true share with any hit is near 19%.
DT40 TDP1 CPT: qHTS for Inhibitors of human tyrosyl-DNA phosphodiesterase 1 (TDP1): qHTS in cells in presence of CPT | chicken DT40 Tdp1-/-;hTDP1 cells + 20 nM CPT, ATP luminescence, 48 h | Potency, µM (doses to about 46.2 µM), without a hit: at the highest dose activity change, negative = growth inhibition, most hits filed as inhibitors | 420,000 compounds, 12% hits; further: potency means the concentration at half of the fitted maximal effect; nearly all actives have a fitted effect of over 55% in size
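Cell growth measured by CellTiter-Glo luminescence after a minimum 48 h, 37 C compound exposure with 20 nM CPT in Tdp1-knockout DT40 cells stably expressing hTDP1, seeded 400/well; qHTS titration format.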
TDP1 block: qHTS Assay for Inhibitors of Tyrosyl-DNA Phosphodiesterase (TDP1) | Potency, µM (series often up to 130 µM), inactives show at the highest dose activity change, negative = inhibition, hits mostly inhibitors | Tyrosyl-DNA phosphodiesterase 1 (Homo sapiens), Q9NUW8 | recombinant TDP1, AlphaScreen DNA substrate cleavage | 350,000 compounds, 0.28% hits; further: potency means the concentration at half of the fitted maximal effect; nearly all actives have a fitted effect of over 40% in size
Target sequence (Q9NUW8 whole entry, looked up): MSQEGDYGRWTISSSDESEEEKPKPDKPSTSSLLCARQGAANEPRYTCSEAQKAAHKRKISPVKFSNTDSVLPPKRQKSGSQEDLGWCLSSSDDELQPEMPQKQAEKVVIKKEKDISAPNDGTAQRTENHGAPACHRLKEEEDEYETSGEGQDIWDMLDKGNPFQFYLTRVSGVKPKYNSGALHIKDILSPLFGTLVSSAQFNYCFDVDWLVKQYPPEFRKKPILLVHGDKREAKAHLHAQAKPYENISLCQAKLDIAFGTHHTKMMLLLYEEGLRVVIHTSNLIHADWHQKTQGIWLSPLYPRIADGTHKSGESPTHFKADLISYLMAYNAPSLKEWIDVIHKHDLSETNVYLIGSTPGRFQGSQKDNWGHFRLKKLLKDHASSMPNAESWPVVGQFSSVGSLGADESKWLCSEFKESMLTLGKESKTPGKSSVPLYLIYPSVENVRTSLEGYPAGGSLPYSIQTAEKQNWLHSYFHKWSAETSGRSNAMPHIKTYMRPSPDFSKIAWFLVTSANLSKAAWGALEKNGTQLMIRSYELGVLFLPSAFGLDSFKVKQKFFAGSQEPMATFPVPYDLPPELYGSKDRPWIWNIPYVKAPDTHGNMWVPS
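Compounds were preincubated with Tdp1 (1 nM final) for 15 min at room temperature before substrate (15 nM final) started a 5 min reaction; beads (10 ug/ml final) were then added for 10 min before AlphaScreen detection.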
ELG1 repair inh: qHTS screen for small molecules that inhibit ELG1-dependent DNA repair in human embryonic kidney (HEK293T) cells expressing luciferase-tagged ELG1; HEK293T ELG1-luciferase reporter, luminescence, 16 h; DNA damage induced by 5-fluorouridine; Potency, µM (series often up to 46.1 µM), for inactives: at the top dose activity change, negative = inhibition, hits mostly inhibitors; 330,000 compounds, 2.3% hits; AID 504467, 2011; further: potency means the concentration at half of the fitted maximal effect; nearly all actives have a fitted effect of over 55% in size
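HEK293T cells expressing luciferase-tagged ELG1 (2,000/well) received 5-Fluorouridine plus compound or DMSO for 16 hr at 37 °C. Luciferase was read by ONE-Glo luminescence after 30 min at room temperature.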
Giardia kill: Small Molecules that selectively kill Giardia lamblia: qHTS; activity change, % at 7.66 µM, hits read low; 340,000 compounds, 0.15% hits; Giardia lamblia trophozoite viability; in the data active means activity change below about -80%; inconclusive means between about -30% and that limit;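 further: parasites exposed to compound for two days anaerobically before the ATP read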
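Each well holds 100 Giardia trophozoites and compound. After two days (48 hrs) at 37 deg C in anaerobic conditions, ATP is quantified by luminescence.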
IL1B secr inh: qHTS for Inhibitors of Inflammasome Signaling: IL-1-beta AlphaLISA Primary Screen. activity change, % at 57.5 µM. THP-1 LPS/ATP IL-1B secretion, AlphaLISA, 16 h; hits give low values. 360,000 compounds, 4.7% hits. AID 743279, 2014; in the data active means activity change below about -50%; inconclusive means mostly about -30% to -49%
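Secreted IL-1B measured by AlphaLISA bead assay after 16 h compound exposure of THP-1 cells; compounds (final up to 57.5 uM) added 1 h before LPS (250 ng/mL) and ATP (1.25 mM) stimulation; lower signal means less secretion.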
TDP1 cell noCPT: qHTS for Inhibitors of human tyrosyl-DNA phosphodiesterase 1 (TDP1): qHTS in cells in absence of CPT. DT40 Tdp1-/- hTDP1 cells, no CPT, ATP luminescence, 48 h. 420,000 compounds, 15% hits. Potency, µM (highest dose often 46.2 µM), inactives show at the top dose activity change, negative = growth inhibition, actives largely listed as inhibitors. AID 686978, 2013; further: potency means the concentration at half of the fitted maximal effect; nearly all actives have a fitted effect of over 55% in size
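DT40 Tdp1-/-;hTDP1 cells, no CPT (DMSO vehicle only), 400 cells/well; compounds pin-transferred; ≥48 hr, 37 °C; CellTiter-Glo 30 min RT dark, luminescence read.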
* marks the source's active call; other numbers are inactive results; ? = inconclusive; / = no result given; [ ] = dose if it differs, or a comment. Unless noted, the call rests on the fitted dose curve; in most records, active means well fitted curve in the direction sought with a large enough effect; inconclusive means small, poorly fitted or top-dose-only effect, or another doubt; inactive means no such curve, though single readings can be large; an effect the other way counts as inactive or inconclusive. On the % scale 0 is the no-effect control and ±100 the full control effect.

SMILES	DT40 TDP1 CPT	TDP1 block	ELG1 repair inh	Giardia kill	IL1B secr inh	TDP1 cell noCPT
O=C(c1ccc2nc[nH]c2c1)N1CCN(c2ncc(C(F)(F)F)cc2Cl)CC1	14.6µM*	8.6%[56.1 µM]	?	-9.5	-13.5	18.4µM*
COc1ccc([C@H]2N[C@]3(CCCN(Cc4ccc(C(F)(F)F)cc4)C3=O)[C@H]3C(=O)N(C)C(=O)[C@@H]23)cc1	?	/	/	/	21.6	?
O=C(Cn1c(-c2cccs2)cc2ccccc21)N1CCN(c2ccc(Cl)cc2)CC1	-21.5%	5.0%	/	/	/	?
COc1cccc(CN2CCC2(C)C(=O)Nc2cccc3cccnc23)c1F (centres undefined)	?	/	/	/	21.4	18.4µM*
Cc1ccc(-c2nsc(SCC(=O)Nc3ccc4c(c3)OCO4)n2)cc1	?	0.0%	?	10.2	-0.4	?
COc1ccc(-c2nc3cc(C)ccn3c2NC(=O)c2ccccc2OC)cc1	?	/	-8.2%	8.6	47.9	?
c1ccc(-c2ccc3c(c2)c2c4n3CCN=C4CCC2)cc1	23.1µM*	9.9%	-11.4%	0.1	?	?
Cc1ccccc1N=CC1=C(O)c2ccccc2C1=O	?	-2.4%	?	?	-8.4	16.4µM*
CCOC(=O)Cn1c(=O)n(CC2CCCO2)c2nc(-c3cccc(C)c3)nc(C(N)=O)c21 (centres undefined)	/	-1.8%	/	/	/	/
O=C(CSc1nc2c([nH]c3ccccc32)c(=O)n1-c1ccccc1)Nc1ccc2c(c1)OCO2	?	2.2%	/	/	/	23.1µM*
O=C(O)CN1CCN(c2ncc(C(F)(F)F)cc2Cl)CC1	2.3%	2.7%	-17.6%	28.5	25.8	5.3%
COc1ccc2c(c1)c1c(c(=O)n(-c3ccc(F)c(Cl)c3)c(=O)n1Cc1cccc(C)c1)n2C	?	-2.8%	/	/	/	?
N#CC1(CCCN2CCCCC2)c2ccccc2CCc2ccccc21	?	/	/	4.0	-57.1*	?
COc1ccccc1N1CCN(CC(=O)Nc2ccccc2C(=O)NCCc2ccccc2)CC1	14.6µM*	5.3%	?	-24.8	14.1	16.4µM*
CCOc1ccc(C(=O)/C=C/c2cc(OC)c(OC)c(OC)c2)cc1	10.3µM*	6.5%	?	15.5	-94.2*	8.2µM*
CCCCn1c(SCC(=O)c2cc(OC)ccc2OC)nc2cc(S(N)(=O)=O)ccc21	0.2%	2.9%	7.9%	5.5	19.6	-19.3%
O=C(NCCc1ccccc1)C1CC(=O)N(C2CCCCC2)C1 (centres undefined)	-23.9%	3.3%	1.4%	-6.2	1.2	11.5%
O=C(NN=c1c(=O)c2ccccc2c1=O)c1ccccc1	18.4µM*	1.0%	-16.3%	-4.1	?	17.8µM*
CCOc1ccc(C(=O)Nc2cc(-c3nc4ccccc4[nH]3)ccc2C)cc1[N+](=O)[O-]	?	8.2%	23.1µM*	-8.6	-50.4*	?
OCC1(CCc2ccccc2)CCN(Cc2ccc(OC(F)F)cc2)CC1	?	8.3%	?	6.9	-21.3	?
Cc1ccc(C2=Nc3ccccc3N(CC(=O)Nc3cccc(F)c3)C(=O)C2)cc1C	?	11.0%	/	/	/	18.4µM*
COC(=O)Cc1ccc(N(Cc2ccccc2F)S(=O)(=O)c2ccc(Cl)cc2)cc1	?	0.0%	-5.6%	-10.0	0.0	14.6µM*
COc1ccc(C)cc1NC(=O)Cn1cc(S(=O)(=O)N2CCC(C)CC2)c2ccccc2c1=O	-19.7%	2.5%	/	/	/	?
CCCN(CCC)C(=O)Cn1c(=O)n(-c2ccc(C)c(C)c2)c(=O)c2c3c(sc21)CCCCC3	-14.0%	5.5%	/	/	/	-4.8%
N#Cc1c(NC(=O)CSc2nc(-c3ccccc3)cc(C(F)(F)F)n2)sc2c1CCC2	-19.4%	0.0%	7.31µM*	12.5	-13.3	?
SMILES	DT40 TDP1 CPT	TDP1 block	ELG1 repair inh	Giardia kill	IL1B secr inh	TDP1 cell noCPT
Cc1ccc(-c2cc(C(=O)Nc3cc(C)on3)c3ccccc3n2)c(C)c1	?	2.6%	-1.8%	-6.4	-2.0	?
Cc1ccccc1NC(=O)Cc1nc(COC(=O)c2ncc(Cl)c(Cl)c2Cl)cs1	?	/	/	-13.5	-88.4*	?
Cc1ccc(C)c(CN2CCC(n3nccc3NC(=O)CCCc3ccccc3)CC2)c1	?	3.8%	?	4.7	?	?
COc1cc2c(cc1OC)CN(C(=O)c1ccc3nc[nH]c3c1)CC2	3.26µM*	6.3%	2.6%	2.6	67.8	3.26µM*
COc1ccccc1NC(=O)CN(c1ccc([N+](=O)[O-])cc1)S(=O)(=O)c1ccccc1	10.8%	0.0%	-17.0%	9.1	0.8	-20.3%
COc1cccc(-c2cnc3c(NC=O)cc(-c4ccoc4)cn23)c1	13µM*	/	/	/	60.8	14.6µM*
COC(=O)c1ccccc1NC(=O)Cn1c(=O)n(Cc2ccc(C(=O)NCc3ccc4c(c3)OCO4)cc2)c(=O)c2ccccc21	-19.8%	2.7%	/	/	/	-18.9%
Fc1ccc(-c2noc3ncnc(NCCc4ccc(Cl)cc4)c23)cc1	14.6µM*	4.2%	/	/	/	10.3µM*
CCCCCn1c(SCC(=O)c2ccccc2)nc2cc(C(=O)NCC3CCCO3)ccc2c1=O (centres undefined)	4.2%	/	/	-5.3	12.7	16.7%
Cc1ccccc1NC(=O)Cc1nc(COC(=O)c2cccc(C)c2O)cs1	-12.4%	1.2%	-3.2%	6.9	10.7	4.2%
N#Cc1ccc(NC(=S)NC(=O)CCc2ccc(S(=O)(=O)N3CCOCC3)cc2)cc1	13µM*	?	3.7%	-9.1	23.1	?
COC(=O)c1ccc(/C=C/C(=O)c2ccc(OC)cc2)cc1	?	2.0%	?	-14.0	?	16.4µM*
COc1ccc(C(=O)Nc2ncnc3nc[nH]c23)cc1	-4.9%	/	/	/	/	-7.6%
CCOc1cc(NC(=S)Nc2cccc(OC)c2)c(OCC)cc1NC(=O)c1ccc(C)cc1	?	9.9%	-9.8%	6.2	4.8	20.6µM*
